Hits are enriched below; roughly 8.5% of the tested compounds scored in any of these assays.
Coupling enz: inhibits coupling enzyme system, counter-screen for aldolase hits | coupling enzyme system counterscreen, AmpLite Red fluorescence | activity change, negative = inhibition, % at 58.2 µM, hits read low | 0.67% of 290,000 active; in the data active = activity change below about -30%
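Coupling enzymes only (glyceraldehyde-3-phosphate) + compound, at 57.5 uM final, 10 min RT; add substrate/coupling/AmpLite Red mix, 20 min RT; fluorescence ex 525/em 598 nm. Actives flag coupling-system interference.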
JMJD2E inh: blocks human JMJD2E demethylase activity | B2RXH2 | JMJD2E catalytic domain, FDH-coupled NADH fluorescence (FDH is formaldehyde dehydrogenase) | Potency, µM (series often up to 57.1 µM), actives largely listed as inhibitors | 1.6% of 230,000 active | AID 2147; active = well fitted inhibition curve with a large enough effect, not every such curve was filed as active; inconclusive = small, poorly fitted or top-dose-only effect, or another doubt; inactive = no such curve, though single readings can be large or run the other way; note: nearly all actives have a fitted effect of over 50% in size
Sfp inh: Sfp phosphopantetheinyl transferase inhibition | Q9F4F7 | 3.5% of 310,000 active | Biochemical Sfp PPTase activity, qHTS | Potency, µM, hits mostly inhibitors;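 note: the enzyme is Sfp with the accession as filed and its product quenches rhodamine fluorescence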
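After 15 min at room temperature with compound, 15 nM Sfp received 5 uM rhodamine-CoA plus 12.5 uM BHQ-2-ybbR (50 mM Hepes pH 7.6, 10 mM MgCl2). Rate came from the fluorescence difference over 30 min, ex 525/em 598 nm.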
ALDH1A1 inh: ALDH1A1 (human) enzyme inhibition. Purified ALDH1A1, NADH fluorescence, propionaldehyde substrate. Potency, µM (doses to about 75.3 µM), usual class: inhibitors. 7.3% of 220,000 active. AID 1030; active = well fitted inhibition curve with a large enough effect, not every such curve was filed as active; inconclusive = small, poorly fitted or top-dose-only effect, or another doubt; inactive = no such curve, though single readings can be large or run the other way
Target sequence (P00352 whole entry, looked up): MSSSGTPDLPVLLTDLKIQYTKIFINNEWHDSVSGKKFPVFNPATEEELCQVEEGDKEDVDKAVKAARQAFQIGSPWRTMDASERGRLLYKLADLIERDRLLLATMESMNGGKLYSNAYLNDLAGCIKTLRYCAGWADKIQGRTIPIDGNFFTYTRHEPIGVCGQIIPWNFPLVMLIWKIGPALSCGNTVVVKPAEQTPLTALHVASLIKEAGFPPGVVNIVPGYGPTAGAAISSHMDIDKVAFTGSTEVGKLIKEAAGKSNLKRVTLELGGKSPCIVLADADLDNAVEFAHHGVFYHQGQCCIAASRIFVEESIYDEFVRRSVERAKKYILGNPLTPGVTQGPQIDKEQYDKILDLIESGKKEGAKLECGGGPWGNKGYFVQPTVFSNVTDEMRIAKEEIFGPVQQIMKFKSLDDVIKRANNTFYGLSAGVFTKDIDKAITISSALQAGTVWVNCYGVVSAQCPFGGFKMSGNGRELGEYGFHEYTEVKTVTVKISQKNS
GoLoco inh red: blocks human Gai1 binding to RGS12 GoLoco peptide, red readout | P63096 | Gai1:RGS12 GoLoco peptide FP, rhodamine, 10 min | Potency, µM (top dose mostly 61.6 µM), most hits filed as inhibitors | 0.44% of 230,000 active; active = well fitted inhibition curve with a large enough effect, not every such curve was filed as active; inactive = no such curve, though single readings can be large or run the other way; note: nearly all actives have a fitted effect of over 30% in size
NPSR antag: antagonists of human neuropeptide S receptor cAMP signaling; CHO-NPSR cells, cAMP TR-FRET, antagonist mode; Potency, µM (top dose mostly 38.3 µM), most hits filed as inhibitors; 1% of 220,000 active; note: nearly all actives have a fitted effect of over 50% in size
Of the large screens only hits and unclear results are named; the others gave an inactive call; ! = not confirmed by another sample. Unless noted, calls come from the whole dose curve; as a rule, active = well fitted curve in the direction sought with a large enough effect; inconclusive = small, poorly fitted or top-dose-only effect, or another doubt; inactive = no such curve, though single readings can be large; an effect the other way counts as inactive or inconclusive.

COC(=O)CN1C(=O)C2(C(C#N)=C(N)Oc3cc(C)oc(=O)c32)c2ccccc21 (stereo not drawn)	ALDH1A1 inh 6.3µM
CC1CCCN(C(=O)C(C)Nc2cc(Cl)ccc2N2CCOCC2)C1 (stereo not drawn)	ALDH1A1 inh 10µM
O=C(COC(=O)Cn1nnc2ccccc21)NC1CCCC1	none (no result: JMJD2E inh, ALDH1A1 inh, GoLoco inh red, NPSR antag)
Cc1ccc(NC(=O)Nc2ccc(F)c(Cl)c2)cc1	none
CCC/C=C(\CCC)C(NS(=O)(=O)c1ccc(-c2ccccc2)cc1)c1ccc(C(=O)OC)cc1 (stereo not drawn)	none (no result: NPSR antag)
Cc1ccc(S(=O)(=O)N2CCN(C(=O)CCn3cncn3)CC2)cc1C	none (no result: JMJD2E inh, ALDH1A1 inh, GoLoco inh red, NPSR antag)
CC(C)(C)OC(=O)N1CCCC1C(=O)NC1COC2CC(n3cc(F)c(=O)[nH]c3=O)OC12 (stereo not drawn)	none (no result: JMJD2E inh, ALDH1A1 inh, GoLoco inh red, NPSR antag)
Cc1ccc(S(=O)(=O)N(C)CC(=O)Nc2nnc(CC(C)C)s2)cc1	none (no result: Coupling enz, JMJD2E inh, ALDH1A1 inh, GoLoco inh red, NPSR antag)
N=C1SCC(=O)N1c1ncc(Cc2ccccc2Cl)s1	NPSR antag inconclusive
CCCC(c1nnnn1Cc1ccco1)N1CCN(C(=O)c2ccco2)CC1 (stereo not drawn)	ALDH1A1 inh 12.6µM
CCOc1ccc(CNc2ccc(S(N)(=O)=O)cc2)cc1	none
O=[N+]([O-])c1ccc(S(=O)(=O)N2CCSC2c2ccco2)cc1 (stereo not drawn)	Sfp inh 39.8µM, ALDH1A1 inh 3.98µM
COc1cc2c(cc1NC(=O)COC(=O)Cn1cnc3ccccc31)oc1ccccc12	JMJD2E inh inconclusive, ALDH1A1 inh 11µM, NPSR antag inconclusive
O=C(Oc1cc(-c2ccccc2)no1)c1cccc(C(F)(F)F)c1	ALDH1A1 inh 7.9µM
O=C(COc1ccccc1C(=O)N/N=C\c1ccc(O)c(O)c1)N/N=C/c1ccc(O)c(O)c1	JMJD2E inh 12.6µM, Sfp inh inconclusive
COc1ccc(-c2nnc3n(CCc4ccccc4)c(=O)c4ccccc4n23)cc1OC	ALDH1A1 inh 1.8µM (no result: GoLoco inh red)
O=C1c2ccccc2C(=O)N1CCCCN(C(=O)c1cccc([N+](=O)[O-])c1)c1ccc(Cl)cc1	ALDH1A1 inh 3.2µM, NPSR antag inconclusive (no result: Coupling enz)
COc1cccc(/C=C2\N=C(SC)SC2=O)c1OC	ALDH1A1 inh 32µM, NPSR antag inconclusive
CS(=O)(=O)N1CCC[C@@]2(CCN(Cc3ccccc3)C2)C1	none (no result: JMJD2E inh, NPSR antag)
CCNC(=S)NCCN1CCCCC1	none
COc1cccc(N2C(C(C)=O)=NN(c3ccccc3)C2c2ccc(N3CCOCC3)cc2)c1 (stereo not drawn)	ALDH1A1 inh 14.1µM
COc1cccc(CC2(CO)CCCN(Cc3sc(N4CCCC4)nc3Cl)C2)c1 (stereo not drawn)	ALDH1A1 inh inconclusive
Cc1cc(C(=O)CS(=O)(=O)c2ccc(F)cc2)cc(C)c1O	none (no result: JMJD2E inh, ALDH1A1 inh, GoLoco inh red, NPSR antag)
N#Cc1ccc(CSc2nnc(Cc3cccs3)n2Cc2ccco2)cc1	Sfp inh 14µM, ALDH1A1 inh 11µM
CN(C)/C=C/C1=CC(=O)CC(C)(C)C1	ALDH1A1 inh 8.91µM
COc1cc(NC(=O)c2ccc(F)cc2)c(OC)cc1NC(=O)CN1CCOCC1	none
Cc1ccccc1CN1C[C@@H]2C[C@@H](c3cnc(N4CCOCC4)s3)N3CCC[C@@]23C1=O	Sfp inh 50µM, ALDH1A1 inh inconclusive
Cc1n[nH]c(C)c1CCCCOc1ccccc1[N+](=O)[O-]	none (no result: JMJD2E inh, ALDH1A1 inh, GoLoco inh red, NPSR antag)
CCC1CCCCN1CCCNC(=O)c1ccc(N2CCOCC2)c(NS(=O)(=O)c2ccc(OC)cc2)c1 (stereo not drawn)	ALDH1A1 inh inconclusive
Cc1csc(SCC(=O)NCCc2ccc(Cl)cc2Cl)n1	none
NS(=O)(=O)c1ccc(N/N=C/c2ccc(O)cc2O)c([N+](=O)[O-])c1	none (no result: ALDH1A1 inh)
COC(=O)CCC(=O)OC1(C)C(=O)C=C2C=C(C3CC3)N(Cc3ccc4c(c3)OCO4)C=C2C1=O (stereo not drawn)	Coupling enz -39.1, JMJD2E inh 15.8µM!, NPSR antag inconclusive
CN(C)c1ccc(/C=C2\SC(=S)N(Nc3ncc(C(F)(F)F)cc3Cl)C2=O)cc1	Sfp inh 50µM
COc1ccc(COc2ccsc2C(=O)Nc2ccc(Cl)c(Cl)c2)cc1	JMJD2E inh inconclusive, Sfp inh 56.2µM
NNc1nnc(-c2ccccc2)c(-c2ccccc2)n1	JMJD2E inh inconclusive, ALDH1A1 inh 12.6µM
COc1cc(-c2n[nH]c(=S)n2-c2ccc(C)cc2)cc(OC)c1OC	none
Cc1ccc(C(CC(=O)c2ccco2)SCCO)cc1 (stereo not drawn)	JMJD2E inh inconclusive
Cc1ccc(Cc2c[nH]c(=S)s2)cc1	Sfp inh inconclusive, ALDH1A1 inh 8.91µM
C=CCOc1ccc(C2C(C(=O)c3ccco3)=C(O)C(=O)N2c2nnc(C)s2)cc1 (stereo not drawn)	Sfp inh 7.08µM, ALDH1A1 inh inconclusive
COc1ccccc1Nc1nc(-c2c(C)nc3ncccn23)cs1	JMJD2E inh 16µM, Sfp inh inconclusive, ALDH1A1 inh inconclusive
COc1ccc2nc3sc(C(=O)NCc4cccs4)c(N)c3cc2c1	JMJD2E inh inconclusive, ALDH1A1 inh 4µM
COc1ccc(C(=O)/C(=C/c2cccs2)c2nc3ccccc3o2)cc1	ALDH1A1 inh 2µM, NPSR antag inconclusive
CCC(C)NS(=O)(=O)c1ccc(OCC(=O)Nc2ccc3c(c2)OCO3)cc1 (stereo not drawn)	ALDH1A1 inh 1.3µM
CS(=O)(=O)N1CCCC(C(=O)NCCc2ccccc2)C1 (stereo not drawn)	none
CSc1ccc(/C=N/n2c(C)nc3ccccc3c2=O)cc1	none (no result: JMJD2E inh, ALDH1A1 inh, GoLoco inh red, NPSR antag)
COc1ccc(N(CC(C)C)S(=O)(=O)c2nnc(NC(=O)c3ccco3)s2)cc1	none (no result: Coupling enz, JMJD2E inh, ALDH1A1 inh, GoLoco inh red, NPSR antag)
CCOc1cc2[nH]c(=O)n(CCCC(=O)N(C)Cc3ccccc3)c(=O)c2cc1OCC	JMJD2E inh inconclusive
CC1(C)CC(=O)C(C2C3=C(CC(C)(C)CC3=O)Oc3c(Br)cc(Br)cc32)=C(O)C1 (stereo not drawn)	none (no result: JMJD2E inh, ALDH1A1 inh, GoLoco inh red, NPSR antag)
CCOCCCNC(=O)/C(C#N)=C/c1cc(OC)c(O)c([N+](=O)[O-])c1	JMJD2E inh inconclusive, ALDH1A1 inh 13µM
Cc1ccc2occ(CN3CCN(c4ccccc4)CC3)c(=O)c2c1	ALDH1A1 inh inconclusive
O=C(c1cnccn1)N1CCC2(CCN(Cc3ccccc3)CC2)CC1	none (no result: JMJD2E inh, NPSR antag)
CNC(=O)c1[nH]cnc1C(=O)NCC(=O)OCc1ccccc1	none (no result: JMJD2E inh, ALDH1A1 inh, GoLoco inh red, NPSR antag)
CCOc1ccccc1/C=N/NC(=O)c1cccc(S(=O)(=O)N(CC)CC)c1	Coupling enz -38, JMJD2E inh inconclusive, ALDH1A1 inh inconclusive
CC1=C(C)CS(=O)N(c2ccc(S(N)(=O)=O)cc2)C1 (stereo not drawn)	Sfp inh 25µM, NPSR antag inconclusive
C=CCn1c(C)cc(C(=O)COc2ccc(S(=O)(=O)N3CCCC3)cc2[N+](=O)[O-])c1C	ALDH1A1 inh 5µM
CC(=O)Nc1cccc(-c2csc(NCc3ccco3)n2)c1	JMJD2E inh inconclusive, Sfp inh 44.7µM, ALDH1A1 inh 12.6µM

Screens from PubChem BioAssay.
